# B1: unnamed (peptide)
# chain: DKKTKPTPPPKPSHL
# B2: unnamed (peptide)
# chain: NVLRKILEIPLHSFS
# Columns and labels:
# Experiment in all cases: SPOT peptide array binding signal intensity (averaged, normalized) (arbitrary units (background-subtracted, floor 0; scale differs between SH3 domains)); higher = stronger binding of the SH3 domain to the peptide
# AgAbp1 = molecular target: AgAbp1
# Method in brief: (§1)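 To measure binding, SH3 domains from four yeast species were fused to GST, expressed in E. coli BL21(DE3) and purified on glutathione Sepharose. Each domain was incubated at 10 μg/ml overnight at 4°C on cellulose membranes with synthetic 15-mer peptides whose cysteines were replaced by serines. Anti-GST antibody, an HRP anti-mouse secondary and luminol were used for detection, and images were quantified with Genespotter. Reported binding signal is normalized, background-subtracted spot intensity averaged over replicates, in arbitrary units that differ between domains.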
# AgBbc1 = molecular target: AgBbc1
# Method in brief: as §1
# AgBem1-D1 = molecular target: AgBem1-D1
# Method in brief: as §1
# AgBzz1-D1 = molecular target: AgBzz1-D1
# Method in brief: as §1
# AgBzz1-D2 = molecular target: AgBzz1-D2
# Method in brief: as §1
# AgCyk3 = molecular target: AgCyk3
# Method in brief: as §1
# AgFus1 = molecular target: AgFus1
# Method in brief: as §1
# AgHof1 = molecular target: AgHof1
# Method in brief: as §1
# AgHse1 = molecular target: AgHse1
# Method in brief: as §1
# AgLsb1 = molecular target: AgLsb1
# Method in brief: as §1
# AgLsb4 = molecular target: AgLsb4
# Method in brief: as §1
# AgMyo5 = molecular target: AgMyo5
# Method in brief: as §1
# AgNbp2 = molecular target: AgNbp2
# Method in brief: as §1
# AgRvs167 = molecular target: AgRvs167
# Method in brief: as §1
# AgSho1 = molecular target: AgSho1
# Method in brief: as §1
# AgSla1-D1-D2 = molecular target: AgSla1-D1-D2
# Method in brief: as §1
# AgSla1-D3 = molecular target: AgSla1-D3
# Method in brief: as §1
# CaAbp1-D1 = molecular target: CaAbp1-D1
# Method in brief: as §1
# CaAbp1-D2 = molecular target: CaAbp1-D2
# Method in brief: as §1
# CaBbc1 = molecular target: CaBbc1
# Method in brief: as §1
# CaBem1-D1 = molecular target: CaBem1-D1
# Method in brief: as §1
# CaBzz1-D1 = molecular target: CaBzz1-D1
# Method in brief: as §1
# CaBzz1-D2 = molecular target: CaBzz1-D2
# Method in brief: as §1
# CaCyk3 = molecular target: CaCyk3
# Method in brief: as §1
# CaFus1 = molecular target: CaFus1
# Method in brief: as §1
# CaHof1 = molecular target: CaHof1
# Method in brief: as §1
# CaHse1 = molecular target: CaHse1
# Method in brief: as §1
# CaLsb1 = molecular target: CaLsb1
# Method in brief: as §1
# CaLsb4 = molecular target: CaLsb4
# Method in brief: as §1
# CaMyo5 = molecular target: CaMyo5
# Method in brief: as §1
# CaNbp2 = molecular target: CaNbp2
# Method in brief: as §1
# CaRvs167 = molecular target: CaRvs167
# Method in brief: as §1
# CaRvs167-3 = molecular target: CaRvs167-3
# Method in brief: as §1
# CaSho1 = molecular target: CaSho1
# Method in brief: as §1
# CaSla1-D1-D2 = molecular target: CaSla1-D1-D2
# Method in brief: as §1
# CaSla1-D3 = molecular target: CaSla1-D3
# Method in brief: as §1
# ScAbp1 = molecular target: ScAbp1
# Method in brief: as §1
# ScBbc1 = molecular target: ScBbc1
# Method in brief: as §1
# ScBem1-D1 = molecular target: ScBem1-D1
# Method in brief: as §1
# ScBzz1-D1 = molecular target: ScBzz1-D1
# Method in brief: as §1
# ScBzz1-D2 = molecular target: ScBzz1-D2
# Method in brief: as §1
# ScCyk3 = molecular target: ScCyk3
# Method in brief: as §1
# ScFus1 = molecular target: ScFus1
# Method in brief: as §1
# ScHof1 = molecular target: ScHof1
# Method in brief: as §1
# ScHse1 = molecular target: ScHse1
# Method in brief: as §1
# ScLsb1 = molecular target: ScLsb1
# Method in brief: as §1
# ScLsb2 = molecular target: ScLsb2
# Method in brief: as §1
# ScLsb3 = molecular target: ScLsb3
# Method in brief: as §1
# ScLsb4 = molecular target: ScLsb4
# Method in brief: as §1
# ScMyo3 = molecular target: ScMyo3
# Method in brief: as §1
# ScMyo5 = molecular target: ScMyo5
# Method in brief: as §1
# ScNbp2 = molecular target: ScNbp2
# Method in brief: as §1
# ScPex13 = molecular target: ScPex13
# Method in brief: as §1
# ScRvs167 = molecular target: ScRvs167
# Method in brief: as §1
# ScSho1 = molecular target: ScSho1
# Method in brief: as §1
# ScSla1-D1-D2 = molecular target: ScSla1-D1-D2
# Method in brief: as §1
# ScSla1-D3 = molecular target: ScSla1-D3
# Method in brief: as §1
# SpAbp1-D1 = molecular target: SpAbp1-D1
# Method in brief: as §1
# SpBbc1 = molecular target: SpBbc1
# Method in brief: as §1
# SpBzz1-D1 = molecular target: SpBzz1-D1
# Method in brief: as §1
# SpBzz1-D2 = molecular target: SpBzz1-D2
# Method in brief: as §1
# SpCyk3 = molecular target: SpCyk3
# Method in brief: as §1
# SpHof1 = molecular target: SpHof1
# Method in brief: as §1
# SpHof1-2 = molecular target: SpHof1-2
# Method in brief: as §1
# SpHof1-3 = molecular target: SpHof1-3
# Method in brief: as §1
# SpHse1 = molecular target: SpHse1
# Method in brief: as §1
# SpLsb1 = molecular target: SpLsb1
# Method in brief: as §1
# SpLsb4 = molecular target: SpLsb4
# Method in brief: as §1
# SpMyo1 = molecular target: SpMyo1
# Method in brief: as §1
# SpNbp2 = molecular target: SpNbp2
# Method in brief: as §1
# SpPex13 = molecular target: SpPex13
# Method in brief: as §1
# SpRvs167 = molecular target: SpRvs167
# Method in brief: as §1
# SpSla1-D1-D2 = molecular target: SpSla1-D1-D2
# Method in brief: as §1
# SpSla1-D3 = molecular target: SpSla1-D3
# Method in brief: as §1
binder,measurement,setting,value
B1,SPOT peptide array binding signal intensity,AgAbp1,1090
same,SPOT peptide array binding signal intensity,AgBbc1,24.8
same,SPOT peptide array binding signal intensity,AgBem1-D1,≤ 0
same,SPOT peptide array binding signal intensity,AgBzz1-D1,61
same,SPOT peptide array binding signal intensity,AgBzz1-D2,34.5
same,SPOT peptide array binding signal intensity,AgCyk3,1
same,SPOT peptide array binding signal intensity,AgFus1,6
same,SPOT peptide array binding signal intensity,AgHof1,18.5
same,SPOT peptide array binding signal intensity,AgHse1,≤ 0
same,SPOT peptide array binding signal intensity,AgLsb1,≤ 0
same,SPOT peptide array binding signal intensity,AgLsb4,≤ 0
same,SPOT peptide array binding signal intensity,AgMyo5,≤ 0
same,SPOT peptide array binding signal intensity,AgNbp2,≤ 0
same,SPOT peptide array binding signal intensity,AgRvs167,0.167
same,SPOT peptide array binding signal intensity,AgSho1,45
same,SPOT peptide array binding signal intensity,AgSla1-D1-D2,≤ 0
same,SPOT peptide array binding signal intensity,AgSla1-D3,2
same,SPOT peptide array binding signal intensity,CaAbp1-D1,1790
same,SPOT peptide array binding signal intensity,CaAbp1-D2,3130
same,SPOT peptide array binding signal intensity,CaBbc1,50.8
same,SPOT peptide array binding signal intensity,CaBem1-D1,≤ 0
same,SPOT peptide array binding signal intensity,CaBzz1-D1,1480
same,SPOT peptide array binding signal intensity,CaBzz1-D2,262
same,SPOT peptide array binding signal intensity,CaCyk3,≤ 0
same,SPOT peptide array binding signal intensity,CaFus1,≤ 0
same,SPOT peptide array binding signal intensity,CaHof1,0.75
same,SPOT peptide array binding signal intensity,CaHse1,8.5
same,SPOT peptide array binding signal intensity,CaLsb1,0.5
same,SPOT peptide array binding signal intensity,CaLsb4,≤ 0
same,SPOT peptide array binding signal intensity,CaMyo5,≤ 0
same,SPOT peptide array binding signal intensity,CaNbp2,≤ 0
same,SPOT peptide array binding signal intensity,CaRvs167,0.333
same,SPOT peptide array binding signal intensity,CaRvs167-3,3.5
same,SPOT peptide array binding signal intensity,CaSho1,24
same,SPOT peptide array binding signal intensity,CaSla1-D1-D2,≤ 0
same,SPOT peptide array binding signal intensity,CaSla1-D3,≤ 0
same,SPOT peptide array binding signal intensity,ScAbp1,2120
same,SPOT peptide array binding signal intensity,ScBbc1,≤ 0
same,SPOT peptide array binding signal intensity,ScBem1-D1,≤ 0
same,SPOT peptide array binding signal intensity,ScBzz1-D1,1
same,SPOT peptide array binding signal intensity,ScBzz1-D2,46.5
same,SPOT peptide array binding signal intensity,ScCyk3,≤ 0
same,SPOT peptide array binding signal intensity,ScFus1,1
same,SPOT peptide array binding signal intensity,ScHof1,1.5
same,SPOT peptide array binding signal intensity,ScHse1,16.5
same,SPOT peptide array binding signal intensity,ScLsb1,≤ 0
same,SPOT peptide array binding signal intensity,ScLsb2,≤ 0
same,SPOT peptide array binding signal intensity,ScLsb3,1270
same,SPOT peptide array binding signal intensity,ScLsb4,≤ 0
same,SPOT peptide array binding signal intensity,ScMyo3,0.5
same,SPOT peptide array binding signal intensity,ScMyo5,≤ 0
same,SPOT peptide array binding signal intensity,ScNbp2,4
same,SPOT peptide array binding signal intensity,ScPex13,138
same,SPOT peptide array binding signal intensity,ScRvs167,≤ 0
same,SPOT peptide array binding signal intensity,ScSho1,280
same,SPOT peptide array binding signal intensity,ScSla1-D1-D2,≤ 0
same,SPOT peptide array binding signal intensity,ScSla1-D3,3
same,SPOT peptide array binding signal intensity,SpAbp1-D1,2240
same,SPOT peptide array binding signal intensity,SpBbc1,3.5
same,SPOT peptide array binding signal intensity,SpBzz1-D1,235
B2,SPOT peptide array binding signal intensity,CaNbp2,94.5
same,SPOT peptide array binding signal intensity,CaRvs167,≤ 0
same,SPOT peptide array binding signal intensity,CaRvs167-3,7.25
same,SPOT peptide array binding signal intensity,CaSho1,75
same,SPOT peptide array binding signal intensity,CaSla1-D1-D2,≤ 0
same,SPOT peptide array binding signal intensity,CaSla1-D3,≤ 0
same,SPOT peptide array binding signal intensity,ScAbp1,2
same,SPOT peptide array binding signal intensity,ScBbc1,≤ 0
same,SPOT peptide array binding signal intensity,ScBem1-D1,≤ 0
same,SPOT peptide array binding signal intensity,ScBzz1-D1,12
same,SPOT peptide array binding signal intensity,ScBzz1-D2,26
same,SPOT peptide array binding signal intensity,ScCyk3,31
same,SPOT peptide array binding signal intensity,ScFus1,123
same,SPOT peptide array binding signal intensity,ScHof1,≤ 0
same,SPOT peptide array binding signal intensity,ScHse1,1780
same,SPOT peptide array binding signal intensity,ScLsb1,59.8
same,SPOT peptide array binding signal intensity,ScLsb2,≤ 0
same,SPOT peptide array binding signal intensity,ScLsb3,≤ 0
same,SPOT peptide array binding signal intensity,ScLsb4,≤ 0
same,SPOT peptide array binding signal intensity,ScMyo3,0.75
same,SPOT peptide array binding signal intensity,ScMyo5,≤ 0
same,SPOT peptide array binding signal intensity,ScNbp2,9.5
same,SPOT peptide array binding signal intensity,ScPex13,≤ 0
same,SPOT peptide array binding signal intensity,ScRvs167,0.833
same,SPOT peptide array binding signal intensity,ScSho1,120
same,SPOT peptide array binding signal intensity,ScSla1-D1-D2,≤ 0
same,SPOT peptide array binding signal intensity,ScSla1-D3,≤ 0
same,SPOT peptide array binding signal intensity,SpAbp1-D1,≤ 0
same,SPOT peptide array binding signal intensity,SpBbc1,38
same,SPOT peptide array binding signal intensity,SpBzz1-D1,≤ 0
same,SPOT peptide array binding signal intensity,SpBzz1-D2,≤ 0
same,SPOT peptide array binding signal intensity,SpCyk3,0.5
same,SPOT peptide array binding signal intensity,SpHof1,2
same,SPOT peptide array binding signal intensity,SpHof1-2,≤ 0
same,SPOT peptide array binding signal intensity,SpHof1-3,591
same,SPOT peptide array binding signal intensity,SpHse1,2430
same,SPOT peptide array binding signal intensity,SpLsb1,≤ 0
same,SPOT peptide array binding signal intensity,SpLsb4,≤ 0
same,SPOT peptide array binding signal intensity,SpMyo1,≤ 0
same,SPOT peptide array binding signal intensity,SpNbp2,32.5
same,SPOT peptide array binding signal intensity,SpPex13,2
same,SPOT peptide array binding signal intensity,SpRvs167,≤ 0
same,SPOT peptide array binding signal intensity,SpSla1-D1-D2,≤ 0
same,SPOT peptide array binding signal intensity,SpSla1-D3,≤ 0
